About 83,000 compounds went through this panel and 20% of them were active in at least one assay; those are over-represented in the sample as a whole.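 In brief: 96-well plates, 48 h treatment, single concentration, percent growth endpoint.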 Active and inactive are the calls of the source. The calls were made as follows: active = growth percent below 10; inactive = the rest.

Growth data for 40 compounds are collected here from PubChem BioAssay (NCI).

This experiment has as its system SK-MEL-28 melanoma. The experiment can be described thus: NCI-60 one-dose screen, 48 h (100 = growth as untreated, 0 = no growth, -100 = all killed). As to conditions: 10 µM unless noted.
Regarding `O=C1Nc2ccc(Cl)cc2/C1=C/c1cccs1`, the growth was 113% (inactive).

With `CCOc1cc(/C=C/C(=O)C(C(=O)/C=C/c2ccc(OC(=O)CNc3nc4ccccc4[nH]3)c(OCC)c2)C(=O)CNc2nc3ccccc3[nH]2)ccc1OC(=O)CNc1nc2ccccc2[nH]1`, the growth was -29.6% (active).

For the compound `NS(=O)(=O)N(c1cc(C(F)(F)F)cc(C(F)(F)F)c1)C1CCN(Cc2ccc(C(F)(F)F)cc2)CC1`, the growth was 55.4% (inactive).

For `CCCCCCCSc1ncnc2[nH]ncc12`, the growth is 106% (inactive).

For `CO[C@H]1/C=C/O[C@@]2(C)Oc3c(C)c(O)c4c(O)c(c(/C=N/N5C(C)CN(Cc6ccc(C#N)cc6)CC5C)c(O)c4c3C2=O)NC(=O)/C(C)=C\C=C\[C@H](C)[C@H](O)[C@@H](C)[C@@H](O)[C@@H](C)[C@H](OC(C)=O)[C@@H]1C` (stereo not given in full), the growth is 46.3% (inactive).

As for `COc1cccc(C2=NN(C(C)=O)C(c3cc(OC)c(OC)c(OC)c3)C2)c1` (stereo not given), the growth is 40.9% (inactive).

Take `COc1c(O)cc2c(c1CC=C(C)C)OC(=O)c1c(cc(O)c(CC=C(C)C)c1O)O2`: the growth is 80.5% (inactive).

On to `O=CN1N=C(c2ccc(Nc3ccnc4cc(Cl)ccc34)cc2)CC1c1ccc(Cl)cc1` (stereo not given), for which the growth was 39.2% (inactive).

As for `CCOC1Oc2ccccc2C(=O)/C1=N/c1nccs1` (stereo not given), the growth is 99.9% (inactive).

`NC(=O)NC1(C(=O)O)CCCC1`: the growth was 122% (inactive).

In the case of `O=c1ccn(C2CC=C(CO)O2)c(=O)[nH]1` (stereo not given), the growth was 106% (inactive).

Turning to `CC1CN(/N=C/c2ccc([N+](=O)[O-])o2)C(=N)O1` (stereo not given), the growth was 115% (inactive).

On to `N/C(=N\c1nc2ccccc2s1)NC(=O)Nc1ccccc1Cl`, for which the growth is 46.8% (inactive).

Consider `O=Cc1ccccc1C(=O)O`, for which the growth is 106% (inactive).

`O=c1[nH]cc(Nc2cc(Cl)c3nonc3c2[N+](=O)[O-])c(=O)[nH]1`: the growth was 83.2% (inactive).

With `Nc1nc(Nc2ccccc2SSc2ccccc2Nc2nc(N)nc(-c3cccc(Cl)c3)n2)nc(-c2cccc(Cl)c2)n1`, the growth is 102% (inactive).

For the compound `CCCCCCCCCCCCC1CCCC(C)C1` (stereo not given), the growth was 88.9% (inactive).

Take `COc1ccc(-n2cnc3cc(C(=O)N4CCCCC4)ccc32)cc1`: the growth is 99.1% (inactive).

Regarding `COc1ccc2nc(N/N=C(\C)c3ccccn3)cc(C)c2c1`, the growth was 20% (inactive).

As to `COc1cc(C(=O)c2cc3c(cc2C)OCO3)cc(OC)c1OC`, the growth was 46.6% (inactive).

On to `NC(=N\N=C/Cc1ccccc1)/C(N)=N\N=C\Cc1ccccc1`, for which the growth is 120% (inactive).

On to `CCSc1nc(-c2cccs2)n2nc(-c3ccco3)cc2n1`, for which the growth was 113% (inactive).

`COc1ccc2c(c1)[n+](=O)c(C(=O)/C=C/c1cc(OC)c(OC)c(OC)c1)c(C)n2[O-]`: the growth was 69.1% (inactive).

Consider `O=C(CNC(=O)c1cccc2ccccc12)Nc1ccccc1Oc1cccc(O)c1`, for which the growth is 57.3% [5 µM] (inactive).

As to `CN1C(=O)C(C2=NN(C=O)C(c3ccc(F)cc3)C2)C(=O)N(C)C1=O` (stereo not given), the growth was 111% (inactive).

On to `Cc1ncc(C(=O)Nc2ccc(CN3CCN(C)CC3)c(C(F)(F)F)c2)cc1C#Cc1cncc2ncccc12`, for which the growth was 16.3% (inactive).

Turning to `O=C1C=CC(=O)N1c1ccccc1N1C(=O)C=CC1=O`, the growth is 114% (inactive).

For the compound `N#Cc1c(-c2ccccc2)cc(-c2ccccc2)n(CCCCCCC(=O)O)c1=O`, the growth was 103% (inactive).

Turning to `COc1ccc(C2CC(c3ccc4c(c3)OCO4)=NN2C=O)cc1` (stereo not given), the growth is 107% (inactive).

In the case of `O=C(O)C1CCN(S(=O)(=O)c2ccc(-c3ccccc3)cc2)CC1`, the growth is 91.4% (inactive).

Consider `CC[C@@H](C)/C=C(C)/C=C/C(=O)c1c(O)c(-c2ccc(O)cc2)cn(OC2CC(=O)CCC(C)OC(=O)CC2O)c1=O` (stereo not given in full), for which the growth was 34% (inactive).

With `CCCCCCCCN(CCO)CCCCCCCC`, the growth was 101% (inactive).

Consider `O=C(Nc1ccc2c(c1)C(=O)c1ccccc1-2)c1ccccc1`, for which the growth was 105% (inactive).

In the case of `CN(C)CCCNc1nn2c(=O)c3ccccc3nc2c2ccccc12`, the growth was 93.2% (inactive).

Consider `CCN(CC)CCNCC(=O)Oc1ccc(/C=C/C(=O)CC(=O)/C=C/c2ccc(OC(=O)CNCCN(CC)CC)c(OC)c2)cc1OC`, for which the growth was 14.5% (inactive).

Turning to `Nc1c(C(=O)Nc2cccc(Cl)c2)sc2nc3c(cc12)C(O)CCC3` (stereo not given), the growth is 55.8% (inactive).

Consider `N#CC1c2ccccc2C=CN1C(=O)N(c1ccccc1)c1ccccc1` (stereo not given), for which the growth was 67% (inactive).

Take `C=C1CCC2C3(C)COC(c4ccccc4)OC3CCC2(C)C1C/C=C1/C(=O)OCC1OC(C)=O` (stereo not given): the growth is 118% (inactive).

As for `O=C1CNc2cc(Cl)ccc2N1`, the growth is 107% (inactive).

In the case of `COCCOCCOCCOCCOc1ccc2c(c1)C(=O)c1nc3ncccc3c(=O)n1-2`, the growth was -75.3% (active).
